# Compound activity (PubChem BioAssay)
# TDP1 cell CPT – qHTS for Inhibitors of human tyrosyl-DNA phosphodiesterase 1 (TDP1): qHTS in cells in presence of CPT; chicken DT40 Tdp1-/-;hTDP1 cells + 20 nM CPT, ATP luminescence, 48 h; Potency, µM (highest dose often 46.2 µM), inactives show top-dose activity change, negative = growth inhibition, usual class: inhibitors; 12% of 420,000 active; AID 686979, 2013; note: nearly all actives have a fitted effect of over 55% in size
#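 Chicken DT40 Tdp1-/- cells stably complemented with human TDP1 were seeded at 400 cells/well in medium containing 20 nM camptothecin, exposed to pin-transferred compounds, and grown at 37 °C for at least 48 hr. Viability was read as ATP luminescence.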
# HT1080-NT tox – qHTS for induction of synthetic lethality in tumor cells producing 2HG: qHTS for the HT-1080-NT fibrosarcoma cell line | HT-1080-NT fibrosarcoma viability, CellTiter-Glo ATP luminescence, 48 h | Potency, µM (top dose mostly 46.1 µM), without a hit: top-dose activity, negative = less viability, most hits filed as cytotoxic | 1.6% of 360,000 active | AID 686970, 2013;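 note: NT is the 2HG producing partner of a matched IDH1 knockdown line; 0% = DMSO-treated cells and -100% = media-only wells without cells; nearly all actives have a fitted effect of over 55% in size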
#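 Luminescent CellTiter-Glo readout after 48 hours of compound exposure at 37 degrees C defined viability of HT-1080-NT cells. Activity was normalized to DMSO wells and cell-free media wells; concentration-response curves were fitted and assigned curve classes.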
# DT40 TDP1 no CPT – qHTS for Inhibitors of human tyrosyl-DNA phosphodiesterase 1 (TDP1): qHTS in cells in absence of CPT; DT40 Tdp1-/- hTDP1 cells, no CPT, ATP luminescence, 48 h; Potency, µM (titrated, usually from 46.2 µM), for the others: at the highest dose activity change, negative = growth inhibition, hits mostly inhibitors; 15% of 420,000 active; AID 686978, 2013; note: nearly all actives have a fitted effect of over 55% in size
#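 Cells were dispensed at 400 per well, compounds added by pin tool, plates incubated ≥48 hr at 37 °C, then CellTiter-Glo added for 30 min at room temperature before luminescence reading. Line: DT40 Tdp1-/- complemented with hTDP1; camptothecin omitted.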
# HT1080 IDH1KD tx – qHTS for induction of synthetic lethality in tumor cells producing 2HG: qHTS for the HT-1080-IDH1KD cell line. 2% of 360,000 active. HT-1080 IDH1 knockdown viability, ATP luminescence, 48 h. AID 686971, 2013. Potency, µM (series often up to 46.1 µM), for inactives: top-dose activity, negative = toxicity, most hits filed as cytotoxic;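 note: 0% = DMSO wells and -100% = cell-free medium wells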
#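 In this qHTS, HT-1080 cells depleted of IDH1 are exposed for 48 h at 37 °C to compound titrations. Toxicity is scored from CellTiter-Glo luminescence, with DMSO as full viability and medium alone as none.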
# KB-3-1 tox – qHTS assay for MDR1-selective chemotherapeutics: Primary screen using the parental adenocarcinoma cell KB-3-1; KB-3-1 viability, CellTiter-Glo ATP luminescence, 72 h; Potency, µM (titrated, usually from 46.1 µM), usual class: cytotoxic; 1.4% of 400,000 active; AID 1347075, 2019; note: nearly all actives have a fitted effect of over 60% in size
#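 Luminescent ATP read-out (CellTiter-Glo) measures survival of drug-naive KB-3-1 cells after 72 h compound exposure at 37 °C. Titration series was screened from lowest to highest concentration, with DMSO vehicle plates as background controls.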
# KB-V1 cytotox – qHTS assay for MDR1-selective chemotherapeutics: Primary screen using the drug-selected MDR subline cells KB-V1; KB-V1 MDR cells viability, CellTiter-Glo, 72 h; Potency, µM (titrated, usually from 46.1 µM), actives largely listed as cytotoxic; 3.4% of 400,000 active; AID 1347076, 2019; note: nearly all actives have a fitted effect of over 60% in size
#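 Cells of the MDR subline KB-V1 are plated, dosed with compound at multiple concentrations, and incubated 72 h at 37 degrees C; CellTiter-Glo is then added and luminescence read after 10 min.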
# * marks the source's active call; other numbers are inactive results; i = inactive; ? = inconclusive; / = no result shown; ! = repeats disagree. Hits are enriched below; roughly 19% of the tested compounds scored in any of these assays. Calls come from the whole dose curve; as a rule, active = well fitted curve in the direction sought with a large enough effect; inconclusive = small, poorly fitted or top-dose-only effect, or another doubt; inactive = no such curve, though single readings can be large; an effect the other way counts as inactive or inconclusive. Unless noted, % is set by controls: 0 for no effect and ±100 for the full control effect; potency is the fitted concentration of half-maximal effect.
SMILES,TDP1 cell CPT,HT1080-NT tox,DT40 TDP1 no CPT,HT1080 IDH1KD tx,KB-3-1 tox,KB-V1 cytotox
COc1cccc(C(=O)NCCN2CCN(c3ccccc3)CC2)c1,0%,6%,15%,10%,i,i
COC(=O)c1cc(OC)c(OC)cc1NC(=O)c1ccc2c(c1)CCN2S(C)(=O)=O,-3%,/,0%,/,i,i
Cc1cc(C)n2c(Nc3ccc4c(c3)OCCO4)c(C3CC3)nc2n1,?,-1%,18µM*,6%,?,?
CC1(C(=O)NC2CCN(Cc3ccccc3)CC2)CCN1Cc1ccc(OC(F)(F)F)cc1 (configuration not stated),?,?,?,-24%,i,?
COc1ccc(Cc2nc3ccc(C(=O)NCCc4ccccc4)cc3o2)cc1,26µM*,/,?,/,i,i
CCCc1cc(=O)oc2c3c(cc(OCC(=O)NCc4ccncc4)c12)OC(C)(C)CC3,6.5µM*,-28%,21µM*,-16%,i,?
COc1ccc(C2c3ccc(O)cc3Oc3ncn(CCN4CCOCC4)c(=N)c32)cc1 (configuration not stated),?,-11%,-21%,-4%,i,i
CCOC(=O)c1c(NC(=O)CNCCOC)sc2c1CCCC2,?,-1%,12µM*,4%,i,i
CC(C)n1ncc2c(C(=O)NCCc3ccc(F)cc3)cc(C3CC3)nc21,?,2%,23µM*,2%,i,?
CCCCS/C(=C(/C#N)C(N)=O)c1cc2c([nH]1)CCCC2,21µM*,0%,?,3%,?,?
Cc1cccc(N2CCN(C(=O)CCNS(=O)(=O)c3ccc4c(c3)CCN4C(=O)C3CC3)CC2C)c1 (configuration not stated),5.8µM*,/,8.2µM*,/,i,i
CS(=O)(=O)N1CCC[C@@]2(CCN(c3ccccn3)C2)C1,-6%,/,-11%,/,/,/
Cc1cccc(-c2noc(CN(C(=O)c3c(-c4ccccc4Cl)noc3C)C(C)C)n2)c1,21µM*,-1%,18µM*,-1%,?,?
CCn1c2ccccc2c2nnc(SCc3ccccc3)nc21,?,1%,?,-17%,i,?
Cc1noc(-c2ccc(-c3noc(-c4ccccc4)n3)cc2)n1,-14%,/,1%,/,i,i
Cc1cc(C)c(S(=O)(=O)Nc2c(C)[nH]c(=O)[nH]c2=O)c(C)c1,16µM*,-27%,23µM*,-21%,i,i
CC(=O)NC(C)(c1ccccc1)c1nc(-c2cnc3ccccc3c2)cs1 (configuration not stated),?,-1%,15µM*,-1%,i,i
CCOC(=O)N1CCN(C(=O)Nc2sc3nc4n(c(=O)c3c2C)CCC(C)CC4)CC1 (configuration not stated),?,0%,?,-17%,i,i
O=c1c2ccccc2n2c(-c3ccc(Cl)cc3)nnc2n1CCc1ccccc1,?,/,18µM*,/,i,i
COC(=O)CCCC1=CC2=C(c3ccccc3)C(=O)C(C)(OC(=O)C3CCCC3)C(=O)C2=CN1CC1CC1 (configuration not stated),-11%,-1%,-10%,-2%,i,i
O=c1c2cnn(-c3ccccc3)c2nc(-c2cccs2)n1-c1cccc(Cl)c1,15µM*,3%,9.2µM*,0%,?,10µM*
Cc1ccc(C)c(N(C)C(=O)CCNC(=O)Cn2cnc3ccccc3c2=O)c1,?,/,?,/,i,i
COc1cc(CNC(=O)Nc2nnc([C@H]3C[C@H](O)[C@@H](CO)O3)s2)cc(OC)c1OC,-16%,15%,-1%,12%,i,i
COc1ccc(-c2cc(C(F)(F)F)c(C#N)c(SCC(=O)Nc3ccc(F)cc3)n2)cc1,-3%,/,-29%,/,i,i
CN1CCN(c2ccc(S(=O)(=O)N3CCCCC3)cc2NC(=O)Cc2c(F)cccc2Cl)CC1,?,-5%,?,-20%,i,?
SMILES,TDP1 cell CPT,HT1080-NT tox,DT40 TDP1 no CPT,HT1080 IDH1KD tx,KB-3-1 tox,KB-V1 cytotox
Cc1c(CN(C)C(=O)C2CCC(=O)N(Cc3ccccc3F)C2)[nH]c2ccccc12 (configuration not stated),-28%,-10%,-29%,-7%,i,i
S=C(NCCN(C1CCCCC1)C1CCCC1)Nc1cccc(Cl)c1,?,16µM*,16µM*,16µM*,?,?
CCN(/N=C/c1ccc(Cl)cc1)c1cc(=O)n(C)c(=O)[nH]1,-28%,1%,-15%,-7%,i,i
Cn1cccc1/C=N/NC(=O)c1ccccn1,?,0%,?,3%,i,i
CC(C)(C)OC(=O)N1CCC(c2c(C(=O)N3CCN(C4CCCCC4)CC3)cnn2-c2ccc(F)cc2)CC1,-18%,14%,10%,-6%,i,i
N#C/C(=C\c1cccnc1)C(=O)Nc1ccccc1[N+](=O)[O-],?,-27%,-19%,1%,i,i
CC(=O)Oc1ccc(-c2ccc(C(=O)Nc3cccc(S(=O)(=O)N4CCOCC4)c3)cc2)cc1,23µM*,?,16µM*,10µM*,?,?
CCc1ccccc1OCCOc1ccc(C)cc1OC,?,40%,29µM*,18%,i,i
Clc1cccc(CN2C3=NCCCN3c3ccccc32)c1,?,-20%,?,-20%,i,?
Cc1ccc(Nc2c(-c3ccncc3)nc3ccc(C)cn23)cc1,16µM*,/,?,/,i,i
COc1ccc(-c2nnc(NC(=O)c3ccc(S(=O)(=O)N4CCc5ccccc5C4)cc3)o2)cc1,4.5µM*,?,4.5µM*,-19%,?,10µM*
C[C@@H](N)C(=O)N[C@H]1CCC2C3CC=C4C[C@@H](O)CC[C@]4(C)C3CC[C@@]21C (some centres not stated),-24%,-5%,?,-6%,i,i
COc1ccc(OC)c(S(=O)(=O)N/N=C\c2c[nH]c3ccccc23)c1,18µM*,-2%,9.2µM*,1%,?,?
O=C(NCc1ccccc1F)c1cc2ccccn2n1,-17%,/,?,/,i,i
COc1ccc([N+](=O)[O-])cc1NCC(=O)Nc1cc(S(=O)(=O)N2CCCCC2)ccc1C,15µM*,-10%,23µM*,5%,i,?
Cc1ccc(NC(=O)c2nc[nH]c2C(=O)N(C)CCO)cc1,1%,8%,-13%,10%,i,i
COc1ccc(N(C(=O)c2ccc(Br)o2)C2C=CS(=O)(=O)C2)c(OC)c1 (configuration not stated),?,-4%,18µM*,7%,i,i
Cc1cc(C)cc(NC(=O)Cn2c(=O)n(Cc3ccco3)c(=O)c3oc4ccccc4c32)c1,?,/,-34%,/,i,i
CCOc1cc(CNCCSc2nnnn2-c2ccccc2)ccc1OC,12µM*,/,10µM*,/,i,i
